From PubChem
Sampled rows, rich in hits. Any-hit rate of the full collection: about 7.5%.
VP16 counter: counter-screen for ROR gamma inhibitors: Gal4-VP16 reporter. Drosophila S2 Gal4-VP16 UAS-luciferase, luminescence, 20 h. Potency, µM (titrated, usually from 53.6 µM), for inactives: at the top dose activity, negative = inhibition, actives largely listed as inhibitors. 3.5% of 310,000 active. AID 2546;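 also: Gal4-VP16 expression switched on by copper sulfate through the metallothionein promoter; potency is read from the fitted curve at half-maximal effect; nearly all actives have a fitted effect of over 50% in size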
RORg inh: inhibitors of mouse ROR gamma transcriptional activity; Drosophila S2 Gal4-RORgamma UAS-luciferase reporter, 20 h; 5.4% of 310,000 active; Potency, µM (top dose mostly 53.6 µM), without a hit: at the highest dose activity change, negative = inhibition, usual class: inhibitors; P51450; AID 2551; also: potency is read from the fitted curve at half-maximal effect; nearly all actives have a fitted effect of over 60% in size
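A Gal4/UAS one-hybrid system in insect cells: metallothionein-promoter Gal4–ROR gamma fusion plus Photinus luciferase reporter. Copper sulfate 700 uM final, 20 hr ambient incubation, luminescent detection after 10 min with reagent.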
ELG1 repair inh: blocks ELG1-dependent DNA repair in HEK293T cells; HEK293T ELG1-luciferase reporter, luminescence, 16 h; DNA damage induced by 5-fluorouridine; Potency, µM (titrated, usually from 46.1 µM), without a hit: at the highest dose activity change, negative = inhibition, actives largely listed as inhibitors; 2.3% of 330,000 active; also: potency is read from the fitted curve at half-maximal effect; nearly all actives have a fitted effect of over 55% in size
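DMSO vehicle served as the neutral condition. Each well held 2,000 cells given 5-fluorouridine plus compound; after 16 hr at 37 °C/5% CO2, ONE-Glo was added and luciferase measured 30 min later.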
B2AR arrestin: beta2AR (human) beta-arrestin recruitment activity; AID 492947; beta-arrestin recruitment to beta2AR, cell-based reporter; 0.02% of 330,000 active; P07550; Potency, µM (series often up to 46.1 µM), for inactives: top-dose activation, most hits filed as activators;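 also: potency is read from the fitted curve at half-maximal effect; 0% = DMSO controls and full agonism = EC100 isoproterenol or metaproterenol; nearly all actives have a fitted effect of over 65% in size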
Target sequence (P07550 whole entry, looked up): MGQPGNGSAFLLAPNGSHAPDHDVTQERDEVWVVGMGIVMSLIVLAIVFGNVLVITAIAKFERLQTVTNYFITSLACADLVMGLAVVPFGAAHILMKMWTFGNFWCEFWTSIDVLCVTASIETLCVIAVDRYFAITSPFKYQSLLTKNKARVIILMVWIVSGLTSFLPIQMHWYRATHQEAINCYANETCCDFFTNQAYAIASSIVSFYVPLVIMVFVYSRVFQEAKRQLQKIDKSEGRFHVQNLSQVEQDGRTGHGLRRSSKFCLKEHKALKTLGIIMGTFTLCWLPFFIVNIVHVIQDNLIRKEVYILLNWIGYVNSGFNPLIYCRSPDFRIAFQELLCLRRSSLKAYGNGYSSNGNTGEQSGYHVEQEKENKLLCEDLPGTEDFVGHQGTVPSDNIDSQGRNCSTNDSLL
TSHR antag: antagonists of human thyroid stimulating hormone receptor; P16473; TSHR-expressing cells, TSH-stimulated cAMP HTRF, 2 h; hits give low values; activity change, negative = inhibition, % at 11.5 µM; 0.2% of 330,000 active;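 active = activity change below a set negative limit, meaning inhibition stronger than a set level, cut at about -70% in these data; inconclusive = activity change between two set negative limits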
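Competitive HTRF cAMP read-out (cryptate anti-cAMP antibody, cAMP-d2; 30 min, room temperature) in freshly harvested TSHR cells. Compounds added before TSH at EC80 (4nM final), followed by 2 hours' incubation at 37 deg C.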
The depositor's hits bear a star; ? = inconclusive; / = not tested or not shown; [ ] = remark or other dose. Unless noted, calls follow the shape of the dose curve; as a rule, active = well fitted curve in the direction sought with a large enough effect; inconclusive = small, poorly fitted or top-dose-only effect, or another doubt; inactive = no such curve, though single readings can be large; an effect the other way counts as inactive or inconclusive. Unless noted, % is scaled to controls: 0 for no effect and ±100 for the full control effect.

SMILES	VP16 counter	RORg inh	ELG1 repair inh	B2AR arrestin	TSHR antag
CC(C)NC(=S)N1CCC(Cc2ccccc2)CC1	-20%	1.1µM*	-3%	0%	-7
COc1ccc(C(=O)N2CCC3(CCN(Cc4nccs4)CC3)CC2)cc1	-2%	4%	/	/	/
CCOC(=O)OCC1OC(C#Cc2ccccc2)C=CC1Oc1cccc(N(C)C)c1 (centres undefined)	-3%[10 µM]	-17%[10 µM]	/	/	/
COc1ccc(-c2cc(C(=O)N/N=C/c3ccc4c(c3)OCO4)c3ccccc3n2)c(OC)c1	-2%	-17%	?	0%	-1
CCCCCC(=O)Nc1cccc(C2=NOC3(C2)C[C@@H](C(N)=O)N(C(=O)Cc2ccc([N+](=O)[O-])cc2)C3)c1 (some centres undefined)	1%	13%	13µM*	0%	1
CC(=O)NCc1ccc(-c2csc(-c3cccs3)n2)cc1	7%	29%	?	0%	11
O=C(CSc1nnnn1C1CC2CCC1C2)Nc1ccnc2ccccc12 (centres undefined)	0.0022µM*	?	?	1%	-31
Cc1cc(OCC(=O)NC(C)(C)C)ccc1Cl	7%	2%	?	-2%	0
O=C(NCCNC(=O)c1ccc(Cl)cc1Cl)c1cnccn1	-5%	0%	14%	0%	14
CN(C)CCCNCCCN	-6%	-3%	/	/	/
O=Cc1ccccc1C=O	-23%	-3%[10 µM]	/	/	/
O=C(NNC(=S)Nc1ccccc1)c1cccs1	-21%	-23%	?	0%	3
COc1ccc(NC(=S)N2CCC(Cc3ccccc3)CC2)cc1OC	16µM*	13µM*	-24%	-1%	-7
CC(C)c1ccc2c(c1)CC[C@H]1[C@](C)(CN)CCC[C@]21C	?	11µM*	/	/	/
O=C(CNC(=O)c1sc2ccccc2c1Cl)NCc1cccc(C(F)(F)F)c1	/	/	9%	0%	-11
Cc1ccc(C(=O)NC(=S)N2CC(C)OC(C)C2)cc1[N+](=O)[O-] (centres undefined)	0.71µM*	0.4µM*	-4%	-1%	1
C=CC(=O)Nc1ccc(Nc2nc(NC3CCC(N(C)C)CC3)nc3c2ncn3C(C)C)cc1 (centres undefined)	/	/	2.3µM*	0%	-8
C[C@H](CO)N1C[C@H](C)[C@@H](CN(C)S(=O)(=O)c2ccc(F)cc2)Oc2ccc(NC(=O)C3CC3)cc2C1=O	/	/	?	0%	-7
COc1cc(NC(=O)CN(C)Cc2ccc(OC(F)F)cc2)c(C)cc1[N+](=O)[O-]	-9%	?	?	0%	-8
Cc1cc(Cl)ccc1NNC(N)=S	?	?	8%	-1%	2
O=C(Nc1ccc(F)cc1)c1nc[nH]c1C(=O)Nc1ccc([N+](=O)[O-])cc1	7.1µM*	5µM*	5%	-1%	-1
NC(=O)CCCCn1ccc(NC(N)=NCC(F)(F)F)n1	7%	-11%	/	/	/
O=C(NNc1nc2ccccc2nc1C(F)(F)F)c1ccccc1	16µM*	7.9µM*	9%	3%	-6
CCN1C(=O)c2cccc3c(S(=O)(=O)Nc4ccccc4)ccc1c23	?	-36%	?	0%	-8
Oc1cccc(Nc2nc(NCC3CCCO3)c3ccccc3n2)c1 (centres undefined)	?	3%	21µM*	0%	-19
SMILES	VP16 counter	RORg inh	ELG1 repair inh	B2AR arrestin	TSHR antag
CCN(c1ccccc1)S(=O)(=O)c1ccc(NC(=S)NC(=O)c2cccs2)cc1	7.1µM*	3.2µM*	13µM*	0%	-39
O=C(NCc1cccnc1)c1nc(-c2ccc(C(F)(F)F)cc2)no1	3.2µM*	?	?	0%	-2
CC(CNC(=S)Nc1cc(F)cc(F)c1)CSc1ccc(Cl)cc1 (centres undefined)	?	8.9µM*	11%	0%	-27
C=CCNC(=O)CN1CCC(NC(=O)c2ccco2)CC1	-2%	11%	17%	0%	-4
CCOC(=O)C1=C(C)N(C)C(=S)NC1c1ccc(Cl)cc1Cl (centres undefined)	7.9µM*	7.1µM*	-4%	0%	-2
CC(Nc1nc(=S)nc(Nc2ccc(F)cc2)[nH]1)c1ccccc1 (centres undefined)	?	?	-21%	0%	3
CC(C)CN1CC[C@@]2(CCCN(C(=O)c3cccc(F)c3)C2)C1	2%	0%	/	/	/
[O-][N+](=Nc1ccccc1)c1ccccc1	13%	33%	/	/	/
CC(C)C(C(=O)NC1=NCCS1)c1ccc(Cl)cc1 (centres undefined)	?	4.5µM*	-8%	0%	-1
